Drawing on PubChem BioAssay (Tox21), this text covers Potency and activity change, positive = activation for 7 compounds.

Where “and” joins values, the source holds several entries; their conditions need not be identical. Equal entries are not always repeated. Results filed as inconclusive are left out. Where a structure was tested more than once in an assay, its records may differ in their call. Calls of active or inactive are those of the source. Unless noted, calls follow the shape of the dose curve; as a rule, active = well fitted curve in the direction sought with a large enough effect in the repeat runs; inconclusive = weak or mixed curves; inactive = no such curve, though single readings can be large; an effect the other way counts as inactive or inconclusive.

A short description of experiment [1]: qHTS assay to identify small molecule antagonists of the estrogen related receptor (ERR) signaling pathway from Tox21 library - cell viability counter screen (AID 1224834). Also: nearly all actives have a fitted effect of over 30% in size. Also: potency is read from the fitted curve at half-maximal effect. The procedure, abridged: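 ERR reporter cells, 2,000 per well, rested 6 h, then exposed to compound in DMSO for 17.5 hours at 37 C. Viability read as fluorescence after 30 min with CellTiter-Fluor.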

The nature of experiment [2]: qHTS assay to identify small molecule agonists of the constitutive androstane receptor (CAR) signaling pathway - cell viability counter screen (AID 1224836). Also: nearly all actives have a fitted effect of over 45% in size. The procedure, abridged: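 Viability read-out: CellTiter-Fluor fluorescence after 23 h compound exposure at 37 C/5% CO2 in double-stable HepG2-CYP2B6-hCAR cells, with PK11195 present at 0.75 uM final; compounds tested in 15-point titration.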
For orientation: Quantitative high-throughput screening tests each substance at several concentrations.

A short description of experiment [3]: qHTS assay to identify small molecule antagonists of the constitutive androstane receptor (CAR) signaling pathway - cell viability counter screen (AID 1224837). Also: nearly all actives have a fitted effect of over 45% in size. The procedure, abridged: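 HepG2 cells stably carrying hCAR and CYP2B6-2.2kb reporter, stimulated with 50 nM CITCO and compounds at 15 concentrations for 23 h at 37 C. Viability measured by CellTiter-Fluor fluorescence.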

In experiment [4] the target is Nuclear receptor subfamily 1 group I member 3 (Homo sapiens) (UniProt Q14994). The experiment in a line: qHTS assay to identify small molecule antagonists of the constitutive androstane receptor (CAR) signaling pathway (AID 1224838). Also: nearly all actives have a fitted effect of over 40% in size. The procedure, abridged: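 HepG2 cells stably carrying hCAR and a CYP2B6-2.2kb luciferase reporter, seeded 4 hrs before compound (15 concentrations). Stimulated with 50 nM CITCO for 24 hr at 37 C. ONE-Glo luminescence read after 30 min at room temperature.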
Nuclear receptor subfamily 1 group I member 3 (Homo sapiens), sequence (Q14994 whole entry, looked up): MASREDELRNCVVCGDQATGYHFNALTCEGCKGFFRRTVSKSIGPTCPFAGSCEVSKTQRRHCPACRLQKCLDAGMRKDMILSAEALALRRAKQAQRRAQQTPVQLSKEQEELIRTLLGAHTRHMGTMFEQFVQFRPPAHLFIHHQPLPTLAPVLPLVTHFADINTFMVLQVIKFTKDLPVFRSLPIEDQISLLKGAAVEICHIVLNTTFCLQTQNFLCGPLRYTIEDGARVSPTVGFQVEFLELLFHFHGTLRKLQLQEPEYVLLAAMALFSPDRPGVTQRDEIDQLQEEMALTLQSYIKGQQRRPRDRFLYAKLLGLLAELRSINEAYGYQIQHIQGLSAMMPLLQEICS

Experiment [5] shares this target. The experiment in a line: qHTS assay to identify small molecule agonists of the constitutive androstane receptor (CAR) signaling pathway (AID 1224839). Also: nearly all actives have a fitted effect of over 15% in size. The procedure, abridged: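 Luminescence read-out (ONE-Glo, 30 min, room temperature) from double-stable HepG2-CYP2B6-hCAR cells exposed 24 h to 15-point compound series in presence of 0.75 uM PK11195 final.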
Experiment [6] is described as follows: qHTS assay to identify small molecule antagonists of the estrogen related receptor signaling pathway with the pleiotropic PPARgamma coactivator (PGC) from Tox21 10K library - cell viability counter screen (AID 1224840; active = well fitted cell-killing curve with a large enough effect in the repeat runs, not every such curve was filed as active; also: nearly all actives have a fitted effect of over 40% in size; also: potency is read from the fitted curve at half-maximal effect). The procedure, abridged: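 PGC/ERR cells (2,000/well) plated 6 h, then compound-treated for 17.5 h at 37 C. Viability measured by CellTiter-Fluor fluorescence after 30 min at 37 C, multiplexed with the pathway assay.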

Experiment [7] in a line: qHTS assay to identify small molecule antagonists of the estrogen related receptor signaling pathway with the pleiotropic PPARgamma coactivator (PGC) from Tox21 10K library (AID 1224841; call rule not given here; also: actives are mostly falling curves and most rising ones were filed inactive; nearly all actives have a fitted effect of over 50% in size; also: potency is read from the fitted curve at half-maximal effect). The procedure, abridged:
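PGC/ERR cell line, 2,000 cells/well, pre-incubated 6 hours at 37 C, then exposed to compounds for 18 hours at 37 C; luciferase read with One-Glo luminescence after 30 min at room temperature.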

A short description of experiment [8]: qHTS assay to identify small molecule agonists of the estrogen related receptor signaling pathway with the pleiotropic PPARgamma coactivator (PGC) from Tox21 10K library (AID 1224842). Also: nearly all actives have a fitted effect of over 15% in size. The procedure, abridged: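 PGC/ERR reporter cells (NTP line) were seeded 2,000 per well, rested 6 h at 37 C/5% CO2, then pin-dosed with compounds in DMSO for 18 h at 37 C; luciferase read by One-Glo luminescence after 30 min at room temperature.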

For experiment [9], the target named is Thyrotropin receptor (Homo sapiens) (UniProt P16473). In words: qHTS assay to identify small molecule agonists of the thyroid stimulating hormone receptor (TSHR) signaling pathway (AID 1224843; calls by dose curve; also: nearly all actives have a fitted effect of over 45% in size; also: potency is read from the fitted curve at half-maximal effect). The procedure, abridged: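 Cell line HEK293 with TSHR; density 800/well. Exposure 30 min RT. Readout HTRF cAMP (cAMP-d2/anti-cAMP-cryptate), 1 h RT before reading.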
Thyrotropin receptor (Homo sapiens), sequence (P16473 whole entry, looked up): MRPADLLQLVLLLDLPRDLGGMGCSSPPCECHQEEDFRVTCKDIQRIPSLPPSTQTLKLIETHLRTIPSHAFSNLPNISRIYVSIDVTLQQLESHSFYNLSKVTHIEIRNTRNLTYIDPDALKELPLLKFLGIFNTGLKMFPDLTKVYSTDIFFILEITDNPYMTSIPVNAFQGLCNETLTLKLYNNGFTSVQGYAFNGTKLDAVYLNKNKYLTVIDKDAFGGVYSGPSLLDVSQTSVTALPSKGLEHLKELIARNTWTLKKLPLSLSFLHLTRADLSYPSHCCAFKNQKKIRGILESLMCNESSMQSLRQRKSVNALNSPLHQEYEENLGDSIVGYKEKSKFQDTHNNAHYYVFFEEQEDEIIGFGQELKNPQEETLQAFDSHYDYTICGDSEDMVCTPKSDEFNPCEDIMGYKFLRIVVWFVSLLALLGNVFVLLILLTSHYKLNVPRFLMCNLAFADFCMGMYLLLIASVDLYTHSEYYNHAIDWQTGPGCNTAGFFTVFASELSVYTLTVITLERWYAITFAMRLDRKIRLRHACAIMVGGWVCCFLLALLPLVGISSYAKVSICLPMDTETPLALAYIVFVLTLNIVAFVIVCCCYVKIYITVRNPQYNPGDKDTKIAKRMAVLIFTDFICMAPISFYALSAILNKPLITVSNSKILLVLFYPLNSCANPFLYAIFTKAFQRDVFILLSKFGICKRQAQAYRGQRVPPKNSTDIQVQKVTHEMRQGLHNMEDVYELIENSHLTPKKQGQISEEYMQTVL

The nature of experiment [10]: qHTS assay to identify small molecule agonists of the hypoxia (HIF-1) signaling pathway - cell viability counter screen (AID 1224844; calls by dose curve; also: nearly all actives have a fitted effect of over 50% in size; also: potency is read from the fitted curve at half-maximal effect). The procedure, abridged: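 HRE-bla ME-180 cells, 2,000/well in 0.5% dialyzed FBS medium, treated 17 h at 37C with compounds. Viability read in the same wells as the bla reporter, by CellTiter-Glo luminescence after 30 min at room temperature.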

The nature of experiment [11]: qHTS assay to identify small molecule agonists of H2AX (AID 1224845; active = well fitted activation curve with a large enough effect in the signal ratio in the repeat runs, not every such curve was filed as active; the % refers to the signal ratio). The procedure, abridged: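 Wild-type CHO-K1 cells plated overnight, then exposed 3 hr at 37C to compounds at 15 concentrations (0.76% DMSO). Lysed, then HTRF anti-pH2AX(S139)-cryptate/anti-H2AX-d2 detection after 24 hr at room temperature; emissions 665 and 620 nm.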
The nature of experiment [12]: qHTS assay to identify small molecule agonists of the hypoxia (HIF-1) signaling pathway (AID 1224846; active = well fitted activation curve with a large enough effect in the signal ratio in the repeat runs, not every such curve was filed as active; the % refers to the signal ratio). The procedure, abridged:
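HRE-bla ME-180 beta-lactamase reporter cells in medium with 0.5% dialyzed FBS, pre-incubated 5 h then exposed to compounds 17 h at 37C, 5% CO2; reporter induction read with CCF4-AM FRET substrate.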

Experiment [13] can be described thus: qHTS assay to identify small molecule agonists of H2AX - cell viability counter screen (AID 1224847; calls by dose curve; also: nearly all actives have a fitted effect of over 30% in size; also: potency is read from the fitted curve at half-maximal effect). The procedure, abridged: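 CHO-K1 wt, 1000 cells/well, o/n 37C; cpds 15 conc, 3 h 37C, 0.76% DMSO; CellTiter-Glo, 30 min RT, luminescence.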
A short description of experiment [14]: qHTS assay to identify small molecule antagonists of the estrogen related receptor (ERR) signaling pathway from Tox21 library (AID 1224848). Also: nearly all actives have a fitted effect of over 50% in size. Also: potency is read from the fitted curve at half-maximal effect. The procedure, abridged: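 Screening used an ERR reporter line supplied by NTP, exposed for 18 h at 37 C to library compounds delivered in DMSO. Signal was luciferase luminescence developed with ONE-Glo at room temperature for 30 min.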

Experiment [15] in a line: qHTS assay to identify small molecule agonists of the estrogen related receptor (ERR) signaling pathway from Tox21 library (AID 1224849; calls by dose curve; also: nearly all actives have a fitted effect of over 15% in size). The settings on record: ERR reporter cell line, ONE-Glo luciferase, 18 h. The procedure, abridged: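 ERR reporter cells (NTP line) pre-incubated 6 hours at 37 C, then exposed to compounds for 18 hours at 37 C. ONE-Glo luciferase luminescence was read after 30 minutes at room temperature.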

Experiment [16] in a line: qHTS RealTime-Glo MT Cell Viability Assay in HepG2 cells - 24 hour (AID 1224867). Also: nearly all actives have a fitted effect of over 50% in size. Also: potency is read from the fitted curve at half-maximal effect. The procedure, abridged:
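Cell number in HepG2 cultures estimated from NanoLuc luminescence generated by metabolic reduction of a prosubstrate by living cells. The homogeneous, nonlytic format allowed repeated reads at 0, 8, 16, 24, 32 and 40 h of compound exposure.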

Experiment [17] is described as follows: A CellTox Green Cytotoxicity Assay to monitor cytotoxicity in HEK293 cells - 0 hour (AID 1224869). Also: nearly all actives have a fitted effect of over 50% in size. The procedure, abridged:
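HEK293 cells, 600/well, were preincubated 5 hours and then exposed to compounds at 37 C for up to 40 hours. A cell-impermeant cyanine dye staining dead-cell DNA was read by fluorescence at 0, 8, 16, 24, 32 and 40 h time points.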

The target of experiment [18] is Luciferin 4-monooxygenase (Photinus pyralis) (UniProt P08659). In words: qHTS assay to identify small molecule inhibitors of firefly luciferase (AID 1224835). Also: nearly all actives have a fitted effect of over 25% in size. Also: potency is read from the fitted curve at half-maximal effect. The procedure, abridged:
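Quantitative HTS format; KM concentrations of both substrates. Purified P. pyralis FLuc activity quantified from luminescence images.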

Experiment [19] in a line: qHTS RealTime-Glo MT Cell Viability Assay in HEK293 cells - 32 hour (AID 1224868). Also: nearly all actives have a fitted effect of over 50% in size. Also: potency is read from the fitted curve at half-maximal effect. The procedure, abridged: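 Homogeneous bioluminescent viability format in HEK293 cells (600 cells/well). Following 5 h at 37 C/5% CO2, 23 nL compound was pintooled; the signal was measured repeatedly during 40 h incubation.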
Experiment [20] in a line: qHTS RealTime-Glo MT Cell Viability Assay in HepG2 cells - 40 hour (AID 1224870). Also: nearly all actives have a fitted effect of over 50% in size. Also: potency is read from the fitted curve at half-maximal effect. The procedure, abridged: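 HepG2 cells mixed with RealTime-Glo MT reagents (NanoLuc plus cell-permeant prosubstrate) were seeded at 600 cells/well, incubated 5 h at 37 C/5% CO2, then pinned with compounds in DMSO; nonlytic luminescence tracked viability during 40 h treatment.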
% is scaled to controls: 0 for no effect and ±100 for the full control effect.

Luciferin 4-monooxygenase (Photinus pyralis), sequence (P08659 whole entry, looked up): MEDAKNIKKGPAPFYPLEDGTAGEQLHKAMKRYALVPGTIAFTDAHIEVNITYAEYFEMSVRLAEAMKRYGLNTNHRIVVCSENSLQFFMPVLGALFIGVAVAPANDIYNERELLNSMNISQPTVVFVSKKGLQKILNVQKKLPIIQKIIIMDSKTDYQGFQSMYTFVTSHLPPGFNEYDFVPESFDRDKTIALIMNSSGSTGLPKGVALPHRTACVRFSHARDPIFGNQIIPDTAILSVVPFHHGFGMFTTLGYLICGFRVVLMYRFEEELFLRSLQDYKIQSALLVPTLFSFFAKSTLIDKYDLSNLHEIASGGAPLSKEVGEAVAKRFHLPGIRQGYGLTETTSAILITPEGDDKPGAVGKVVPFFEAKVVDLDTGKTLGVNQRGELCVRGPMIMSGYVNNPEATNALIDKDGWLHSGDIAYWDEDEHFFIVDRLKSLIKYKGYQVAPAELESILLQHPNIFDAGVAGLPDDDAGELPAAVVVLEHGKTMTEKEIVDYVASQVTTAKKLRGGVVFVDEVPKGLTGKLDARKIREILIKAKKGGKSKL

For `Cc1ccc(-c2ccccc2)cc1`, the Potency entry in experiment [1], in experiment [2], in [3], in experiment [4], in experiment [5] and in experiment [6] was “inactive” in each case. In addition, the Potency entry in experiment [7], in [8], in experiment [9], in experiment [10], in experiment [11] and in experiment [12] was “inactive” throughout. The Potency entry in experiment [13], in experiment [14], in experiment [16] and in [17] was “inactive” throughout. For the same compound, the activity change, positive = activation in experiment [15] (at 92.4 µM (top of the series)) is -3.62% (inactive).
In the case of `CCCCCCCCCCCCCC[N+](C)(C)Cc1ccccc1`, the Potency was 62.1 µM (active) and 23.7 µM (active) and 22.4 mM (active) in experiment [1]; 62.1 µM (active) and inactive in experiment [6]; 31.1 µM (active) and 11.9 µM (active) and 15.8 mM (active) in [7]; 43.9 µM (active) in experiment [9]; “inactive and 17.8 mM (active)” in experiment [10]; 25.7 µM (active) and 49.2 µM (active) in experiment [13]. Further, the Potency is 9.84 µM (active) and 10.6 µM (active) and 11.2 mM (active) in [14]; 44.3 µM (active) and 10.7 µM (active) and 17.8 mM (active) in experiment [16]; 3.52 µM (active) and 3.01 µM (active) and 2.82 mM (active) in experiment [19]; 22.2 µM (active) and 9.52 µM (active) and 15.8 mM (active) in experiment [20]. The Potency entry in experiment [18], in [4], in [8], in [11] and in experiment [17] was “inactive” each time. Besides, the activity change, positive = activation in [15] (at 42.5 µM (top of the series)) is -57.9% (inactive); in experiment [15] (at 92.4 µM (top of the series)), -69.7% (inactive); in experiment [15] (at 46.2 mM (top of the series)), -75.1% (inactive).
As to `[Cu+]`, the Potency result in [1], in experiment [2], in experiment [3], in experiment [6], in [9] and in [10] was “inactive” in each case. For the same compound, the Potency entry in experiment [11] and in [17] was “inactive” throughout. Also, the Potency in experiment [18] is 35.6 µM (active); in [20] it was 34.7 µM (active).
With `Fc1ccc(C(c2ccc(F)cc2)N2CCNCC2)cc1`, the Potency entry in experiment [1], in experiment [18], in [3], in experiment [4], in experiment [5] and in [6] was “inactive” each time. For the same compound, the Potency entry in experiment [9], in experiment [10], in experiment [11], in experiment [13], in experiment [16] and in experiment [17] was “inactive” in each case. Further, the Potency entry in experiment [20] was “inactive”.
With `Nc1ccc(Oc2ccc(Cl)cc2)cc1`, the Potency result in [1], in experiment [2], in experiment [3], in experiment [4], in experiment [6] and in experiment [7] was “inactive” each time. Further, the Potency result in experiment [8], in [9], in experiment [10], in experiment [12], in experiment [16] and in [17] was “inactive” in each case. In addition, in experiment [15] (at 92.4 µM (top of the series)), the activity change, positive = activation is -19.3% (inactive). For the same compound, the Potency in experiment [19] was 21.4 µM (active).
In the case of `O=C1OC2(c3ccc(O)cc3Oc3cc(O)ccc32)c2ccc(N=C=S)cc21`, the Potency entry in experiment [1], in experiment [18], in experiment [3], in experiment [6], in experiment [8] and in [9] was “inactive” each time. Also, the Potency entry in experiment [10], in [13] and in experiment [14] was “inactive” each time. For the same compound, the activity change, positive = activation in experiment [15] (at 92.4 µM (top of the series)) is 3.25% (inactive).
Regarding `CC(N=C(NC#N)Nc1ccncc1)C(C)(C)C` (stereo not given), the Potency entry in experiment [1], in [18], in experiment [2], in experiment [3], in [6] and in experiment [9] was “inactive” throughout. Also, the Potency result in experiment [10], in experiment [11], in [14], in experiment [16], in [19] and in experiment [20] was “inactive” in each case. Besides, the activity change, positive = activation in experiment [15] (at 42.5 µM (top of the series)) was -15.5% (inactive).
